Among the data in PubChem BioAssay (NCI) are growth values, retold here.

About 83,000 compounds went through this panel and 20% of them were active in at least one assay; those are over-represented in the sample as a whole.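 Treatment: one concentration, 48 hours, 96-well format. Scoring: percent growth, with anything below 10 considered active.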 Unmarked numbers belong to inactive results. Activity calls are given as the source filed them.

The test system of this test is MDA-MB-468 breast. Put plainly: NCI-60 one-dose screen, 48 h (100 = growth as untreated, 0 = no growth, -100 = all killed). The conditions noted are these: 10 µM unless noted.
On to `O=C(c1ccc(Cl)cc1)c1ccc(Cl)cc1`, for which the growth is 97.2%.

Regarding `C[C@@H]1CC[C@@H]2[C@@H]1[C@H](OC(=O)/C=C/c1ccccc1)[C@]1(CCCOCCOCCOCCOC(=O)CCCC[C@@H]3SC[C@@H]4NC(=O)N[C@@H]43)C[C@@H](OC(=O)CO)[C@@]2(C)O1`, the growth is 111%. The figure for `c1ccc2nc(Cn3cc[n+](Cc4ccc5ccccc5n4)c3)ccc2c1` is 1.53% (active); for `COc1ccc(C2=Nc3c(C)nn(-c4ccccc4)c3NC(c3ccc(Oc4ccnc5cc(Cl)ccc45)c(OC)c3)C2)cc1` (stereo unspecified) it is 80.3%; for `COCCn1cc(-c2csc(-c3c[nH]c4ccc(F)cc34)n2)c2cccnc21` it is -6.83% (active). The figure for `O=c1c(O)cccn1CCCNCCCN(CCCn1cccc(O)c1=O)CCCn1cccc(O)c1=O` is 109%; for `COc1ccc2c(c1)NC(=O)CN2c1nc(C)nc2ccccc12` it is 9.26% (active). As to `CCCCCCCC12Cc3ccccc3C1=Nc1c(c3ccccc3n1C)C2=O` (stereo unspecified), the growth is 97.3%. As for `CNc1nc(S(=O)c2ccc(C#N)cc2)nc2ccccc12` (stereo unspecified), the growth is -4.09% (active). The figure for `O=[n+]1c2ccccc2n([O-])c2cc(Cl)ccc21` is -15.4% (active); for `CCN(CC)CCCNc1cc(OC)cc2nc3cc(Cl)ccc3nc12` it is 11%. The figure for `COC(=O)CCSC1=C(C)C(=O)c2ccccc2C1=O` is -24.5% (active). Regarding `COc1ccc(C(=O)Nc2cccc(C3CC(=O)c4c(cc(OC)c(OC)c4OC)O3)c2)cc1` (stereo unspecified), the growth was -2.79% (active). The figure for `N#C/C(=C\c1ccc[nH]1)c1cc2ccccc2[nH]1` is -3.15% (active); for `COc1ccc([C@H]2c3[nH]c4ccccc4c3C[C@H]3C(=O)N(C4CCN(Cc5c(Cl)cccc5Cl)CC4)CC(=O)N23)c(OC)c1` it is 92.8%. With `CC(C)=C[C@@H]1c2c(c3ccccc3n(C)c2=O)O[C@H]2c3c(c4ccccc4n(C)c3=O)OC(C)(C)[C@@H]12`, the growth is 61.4%.

For `Nc1c(C(=O)Nc2cccc3ccccc23)sc2nc3c(cc12)COCC3`, the growth is 38.6%. With `COc1ccc(-c2nc(N/N=C/c3ccco3)nc(N3CCOCC3)c2C#N)cc1`, the growth was 36%.

In the case of `O=C(O)COc1ccccc1F`, the growth is 93.5%.

Take `CC(C)N1C(=O)S/C(=C2/SC(=O)N(C(C)C)C2=O)C1=O`: the growth is 94.5%. Consider `Cc1cc2c(cc1C)Nc1sc(NC(=O)CN3CCN(C)CC3)nc1C(=O)N2`, for which the growth was 105%. In the case of `CC[C@]12CN3CCc4c([nH]c5ccccc45)[C@@](C(=O)OC)(c4cc5c(cc4OC)N(C)[C@H]4[C@@](O)(C(=O)OC)[C@H](OC(C)=O)[C@]6(CC)C=CCN7CC[C@]54[C@@H]76)CC(C3)[C@H]1O2` (stereo partly specified), the growth is -12.7% (active).

As for `Cc1nccc2c3ccc(OCc4cn(-c5ccc(Cl)cc5)nn4)cc3n(CC(C)C)c12`, the growth is -1.72% (active). Turning to `COc1ccc(NC(=O)/N=c2\oc3c(OC)cccc3cc2-c2cc3ccccc3[nH]2)cc1`, the growth is 61.1%.

For the molecule `O=c1c2ccccc2oc2ccc(OCCCCCN3CCCCCC3)cc12`, the growth was 49.8%.

Regarding `C=C(C[C@@](O)(C(=O)Oc1ccccc1)C(=O)C1CCCCC1)c1ccccc1`, the growth is 85.3%.

Consider `Cc1cccc(-c2nc(C(C)C)sc2-c2ccnc(NCCCNS(=O)(=O)c3ccc(Cl)cc3)c2)c1`, for which the growth is 55.2%. For the molecule `COc1cc(/C=C/C(=O)c2ccccc2)ccc1Oc1nc(NCCO)nc(N2CCOCC2)n1`, the growth was 103%. The figure for `CCN(CCO)CCC(=O)c1ccc([N+](=O)[O-])cc1` is 98.1%; for `C=C(C)[C@@H]1CC[C@]2(COC3CCCCO3)CC[C@]3(C)[C@H](CC[C@@H]4[C@@]5(C)C=C(C=O)C(=O)C(C)(C)[C@@H]5CC[C@]43C)[C@@H]12` (stereo partly specified) it is -53.1% (active). As to `N#C/C(C(=O)c1ccccc1)=C1/C(=O)Nc2ccc(F)cc21`, the growth is 106%. `O=C(/C=C/c1cc(-c2ccc3c(c2)OCO3)n[nH]1)c1ccc2c(c1)OCO2`: the growth was 77.2%.

Take `O=C1Cc2cc(CCN3CCN(CCOCCO)CC3)c(Cl)cc2N1Cc1ccc(-c2ccccc2-c2nn[nH]n2)cc1`: the growth was 82.7%. As for `CN(C)CCC=C1c2ccccc2C(C)(C)c2ccccc21`, the growth is 56.6%. As to `C(=N\Nc1nnc2n1N=C(c1ccccc1)CS2)/c1ccc(OCc2ccccc2)cc1`, the growth is 88.9%. With `CN1CCCNc2c(c(=O)c2=O)NCCCN(C)CCCNc2c(c(=O)c2=O)NCCCN(C)CCCNc2c(c(=O)c2=O)NCCCN(C)CCCNc2c(c(=O)c2=O)NCCCN(C)CCCNc2c(c(=O)c2=O)NCCCN(C)CCCNc2c(c(=O)c2=O)NCCCN(C)CCCNc2c(c(=O)c2=O)NCCC1`, the growth was 32.9%.
